Source: PubChem BioAssay (National Center for Advancing Translational Sciences (NCATS))
Rows were chosen to be rich in hits. Some 2.3% of all compounds tested hit in one or more screens of this group.
Tau FP inhib: tau fibrillization inhibition (FP) | K18 P301L tau heparin fibrillization, Alexa594 FP, 6 h | Potency, µM (series often up to 57.7 µM), for the others: top-dose activity, negative = inhibition, hits mostly inhibitors | hit rate 0.39% among 280,000 | AID 1468; further: potency means the concentration at half of the fitted maximal effect; nearly all actives have a fitted effect of over 55% in size
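Recombinant K18 P301L […], labeled with Alexa 594 at 0.24 uM over 15 uM unlabeled; heparin inducer 20 uM final; 37 C, 6 hr; FP endpoint.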
Coupling enz: counter-screen for Giardia aldolase inhibitors: coupling enzyme system; coupling enzyme system counterscreen, AmpLite Red fluorescence; activity change, negative = inhibition, % at 58.2 µM, hits read low; hit rate 0.67% among 290,000; in the data active means activity change below about -30%
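Final compound at 57.5 uM, incubated 10 min at RT with coupling enzyme reagent (glyceraldehyde-3-phosphate), then 20 min with substrate and AmpLite Red detection. Fluorescence read at 525/598 nm; tests interference with the coupling assay, not aldolase inhibition.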
USP1-UAF1 inh: inhibitors of human USP1/UAF1 deubiquitinase. O94782. recombinant USP1/UAF1, Ub-Rhodamine cleavage fluorescence. Potency, µM (top dose mostly 57.1 µM), inactives show at the top dose activity change, negative = inhibition, actives largely listed as inhibitors. hit rate 0.23% among 390,000; further: potency means the concentration at half of the fitted maximal effect; nearly all actives have a fitted effect of over 60% in size
Target sequence (O94782 whole entry, looked up): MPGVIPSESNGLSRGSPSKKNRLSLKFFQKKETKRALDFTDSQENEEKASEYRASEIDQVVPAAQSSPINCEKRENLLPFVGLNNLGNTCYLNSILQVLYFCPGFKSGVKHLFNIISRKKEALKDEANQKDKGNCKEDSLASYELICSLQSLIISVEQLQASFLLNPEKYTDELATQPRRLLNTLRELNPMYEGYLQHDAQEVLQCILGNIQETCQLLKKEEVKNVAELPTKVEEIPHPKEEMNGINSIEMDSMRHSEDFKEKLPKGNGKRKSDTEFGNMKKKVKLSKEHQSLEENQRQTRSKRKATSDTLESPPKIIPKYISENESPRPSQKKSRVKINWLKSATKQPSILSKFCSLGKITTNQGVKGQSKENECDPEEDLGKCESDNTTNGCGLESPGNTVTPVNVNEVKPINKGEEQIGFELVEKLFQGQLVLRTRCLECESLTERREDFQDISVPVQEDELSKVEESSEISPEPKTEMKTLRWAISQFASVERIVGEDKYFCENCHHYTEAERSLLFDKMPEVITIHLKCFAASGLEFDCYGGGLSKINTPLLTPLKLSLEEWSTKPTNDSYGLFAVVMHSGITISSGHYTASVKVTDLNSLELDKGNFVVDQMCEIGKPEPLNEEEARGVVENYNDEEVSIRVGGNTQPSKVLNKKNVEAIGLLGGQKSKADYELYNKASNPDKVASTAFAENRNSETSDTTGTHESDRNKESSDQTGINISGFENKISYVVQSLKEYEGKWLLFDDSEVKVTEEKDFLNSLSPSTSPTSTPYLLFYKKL
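USP1/UAF1 complex at 1 nM was preincubated with compound for 15 min at room temperature, then Ub-Rho substrate (150nM final) was added. Fluorescence (480/540 nm) was read kinetically, 6 reads every 60 seconds.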
Tau ThT inhib: inhibitors of human tau fibril formation, thioflavin T binding | AID 1460 | P10636 | hit rate 2.1% among 270,000 | recombinant tau K18 P301L, heparin-induced fibrillization, ThT fluorescence | Potency, µM (top dose mostly 57.4 µM), inactives show top-dose activity, negative = inhibition, most hits filed as inhibitors; further: potency means the concentration at half of the fitted maximal effect; nearly all actives have a fitted effect of over 55% in size
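K18 P301L tau (15 uM + 0.24 uM Alexa 594-tagged), heparin 20 uM, NaOAc pH 7, 6 h 37 C; ThT 30 uM, 1 h RT, ex 450/em 510 nm.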
Tau fluor cs: counter-screen for tau fibril formation inhibitors; Potency, µM (series often up to 57.7 µM), inactives show at the top dose activity change, negative = decrease; tau K18 P301L (four-repeat tau fragment) Alexa594 fluorescence, heparin fibrillization; hit rate 0.93% among 280,000; further: potency means the concentration at half of the fitted maximal effect; nearly all actives have a fitted effect of over 55% in size
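Human K18 P301L tau (15 uM unlabeled plus 0.24 uM Alexa 594-labeled, final) in 100 mM sodium acetate pH 7 was mixed with compound and 20 uM heparin and incubated 6 hr at 37 C.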
Active calls of the source: *; ? = inconclusive; · = no result given; ! = a repeat was not active; [ ] = another dose, or the depositor's remark. Unless noted, the call rests on the fitted dose curve; in most records, active means well fitted curve in the direction sought with a large enough effect; inconclusive means small, poorly fitted or top-dose-only effect, or another doubt; inactive means no such curve, though single readings can be large; an effect the other way counts as inactive or inconclusive. On the % scale 0 is the no-effect control and ±100 the full control effect.

SMILES	Tau FP inhib	Coupling enz	USP1-UAF1 inh	Tau ThT inhib	Tau fluor cs
O=C(NNc1c2ccccc2nc2ccccc12)c1cccc(O)c1	13%	-1	0%	2.8µM*	14µM*[quencher]
CC(=O)Nc1ccc(-c2csc(NNC(=O)c3ccc(C)cc3)n2)cc1	?	5	-24%	11µM*	?
CC(C)(C)c1ccc(OC2C(O)COC2/C=C/C#Cc2ccccc2)cc1 (stereo not drawn)	-2%[11.6 µM]	-2	·	-22%[11.5 µM]	-26%[11.6 µM]
CC(C)C[C@H](NC(=O)[C@H](CC(C)C)NC(=O)[C@H](Cc1ccc(O)cc1)NC(=O)CNC(=O)[C@H](C)NC(=O)[C@H](CO)NC(=O)[C@H](CC(N)=O)NC(=O)[C@H](CC(C)C)NC(=O)[C@@H](NC(=O)[C@H](Cc1c[nH]c2ccccc12)NC(=O)CN)[C@@H](C)O)C(=O)NCC(=O)N1CCC[C@H]1C(=O)N1CCC[C@H]1C(=O)N1CCC[C@H]1C(=O)NCC(=O)N[C@@H](Cc1ccccc1)C(=O)N[C@@H](CO)C(=O)N1CCC[C@H]1C(=O)N[C@@H](Cc1ccccc1)C(=O)N[C@@H](CCCNC(=N)N)C(N)=O	·	4	·	·	·
CCN(CC)CCNc1cc(C)nc2c1C(=O)C(=O)C=C2N1CCCCC1	?	-64*	-16%	8.9µM*	-27%
COc1ccc(-c2nn(-c3cccc(F)c3)c3c2cnc2cc(OC)c(OC)cc23)cc1	16%	·	2%	3%	-4%
COc1ccc2cc(CNc3ccccc3)c(=O)n(CC(=O)Nc3ccc(C)cc3C)c2c1	?	·	19%	9%	-20%
S=C(Nc1cccnc1)Nc1cccc2cnccc12	?	-37*	?	13µM*	-19%
Cc1cccc(NC(=O)CN2C(=O)C3(SCC(=O)N3c3ccccc3)c3ccccc32)c1 (stereo not drawn)	-8%	·	-17%	-2%	-23%
Cc1ccccc1Cn1c(=O)n(Cc2ccc3c(c2)OCO3)c(=O)c2oc3ccccc3c21	-8%	·	8%	1%	-9%
Cc1ccc2[nH]c(-c3cccc(N)c3)cc2c1	?	2	-8%	10µM*	14µM*[quencher]
CCn1c(C)c(C)c2cc(C(=O)NCCc3cc(OC)c(OC)c(OC)c3)ccc21	4%	·	?	?	?
CCOc1ccc(CNC(=O)C2CCN(S(=O)(=O)c3cn(C)cn3)CC2)cc1OC	-9%	·	-5%	1%	2%
COc1ccc(S(=O)(=O)Nc2ccc(C)c(S(=O)(=O)N3CCOCC3)c2)cc1[N+](=O)[O-]	·	·	4%	·	·
CC(Sc1nnc(CNC(=O)c2ccco2)n1C)C(=O)Nc1nccs1 (stereo not drawn)	·	3	-9%	·	·
Cc1ccc(N=Cc2ccc(N(C)C)cc2)cc1	6%	0	-19%	-11%	-10%
COc1ccc(Nc2ncc(C(=O)Nc3cc(Cl)c(OC)cc3OC)c3ccccc23)cc1	?	·	-2%	-20%	?
FC(F)(F)c1ccc2c(c1)C1C=CCC1C(c1ccncc1)N2 (stereo not drawn)	?	-11	-15%	?	?
CCc1cccc(C)c1NC(=O)COC(=O)c1cc([N+](=O)[O-])ccc1N1CCOCC1	·	·	-14%	·	·
CC(C)n1nnc2cc(C(=O)O)ccc21	9%	-1	·	-5%	-6%
CCc1ccc(Nc2cc(C(=O)NCCCN3CCOCC3)c3ccccc3n2)cc1	?	-8	3%	?	16µM*[quencher]
COc1ccc(-n2sc3c(c2=S)-c2cc(OC)ccc2NC3(C)C)cc1	?	2	-23%	?	7.9µM*[quencher]
Cc1ccccc1Cn1c(C)c(CNCCCc2ccccc2)c(C(=O)O)c1C	4%	·	-23%	-1%	6%
CSc1cccc(NC(=O)Nc2ccccc2OCc2cc(=O)n3cc(C)ccc3n2)c1	-12%	·	-15%	?	?
CCOC(=O)c1c(C)[nH]c(C2=NNC(=Nc3cccc(Cl)c3)SC2)c1C	?	-5	·	13µM*	?
SMILES	Tau FP inhib	Coupling enz	USP1-UAF1 inh	Tau ThT inhib	Tau fluor cs
CCCCNS(=O)(=O)c1ccc2nc(SCC(=O)Nc3ccccc3Cl)[nH]c2c1	25µM*	2	-18%	2%	?
Nc1ccc(C(=O)N/N=C\C=C\c2ccc([N+](=O)[O-])cc2)cc1	-7%	2	-25%	2.8µM*	-16%
CCOC(=O)c1cnc(SC2CCc3ccccc3C2=O)nc1N (stereo not drawn)	?	-21	-12%	28µM*	?
Cc1ccc2c(c1)C(=O)C1(O)CCN(c3ccccc3)C1=N2 (stereo not drawn)	-12%	2	·	7.9µM*!	-13%
COc1ccc(-c2nc(C#N)c(N3CCc4ccccc4C3)o2)cc1OC	17%	·	-12%	?	?
CCOc1cc(CNc2ccc(N3CCCC3)cc2)cc(Cl)c1OC	7.1µM*	-22	28µM*	3.5µM*	?
CCCN1C(=O)/C(=C/c2nc3ccccc3c(=O)[nH]2)c2cc(C)ccc21	0%	1	-3%	14µM*	20µM*[quencher]
CN1CCN(C2=C(Cl)C(=O)N(c3ccc(Cl)c(Cl)c3)C2=O)CC1	?	5	-5%	14µM*	-28%
Cc1[nH]nc2c1C(c1ccc(-c3ccccc3C#N)o1)C(C#N)=C(N)O2 (stereo not drawn)	-1%	-24	-4%	16µM*	-29%
Cc1cc(SCC(=O)N/N=C/c2ccc(O)c(O)c2O)c(C)cc1Br	13µM*	-32*	-26%	7.9µM*	14µM*[quencher]
CCc1ccc2c(O)c3c(cc2c1C(=O)OC)C(=O)c1c(O)ccc(O)c1C3=O	?	-17	·	3.2µM*	?
Nc1c(S(=O)(=O)c2cccs2)c2nc3ccccc3nc2n1/N=C/c1cccc(O)c1	7.9µM*	0	-22%	0%	3.2µM*[quencher]
OC[C@@H]1[C@@H](c2ccccc2)C(c2ccccc2)=NN1c1ccccc1	?	0	-27%	?	13µM*[quencher]
COCCNC(=O)c1c[nH]c2ccc(S(=O)(=O)Nc3ccccc3F)cc2c1=O	·	-2	-12%	·	·
CC1CC1c1ccc(/C=C(\C#N)C(=O)Nc2cc(Cl)ccc2Cl)o1 (stereo not drawn)	-11%	-1	?	-8%	-11%
CN1CCc2nc(SCCOc3ccccc3)c(C#N)cc2C1	-12%	0	-4%	?	?
COc1nc(-c2ccc(C)cc2)ccc1-c1noc(-c2ccc(C(C)(C)C)cc2)n1	0%	·	-2%	-13%	-8%
CC(=O)N(C1=C(Cl)C(=O)c2ccccc2C1=O)C1CCCCC1	-14%	-88*	?	4µM*	?
Cc1cccc(CSc2nc3c(c(-c4cccs4)c2C#N)CN(C)CC3)c1	-4%	-7	-17%	16µM*	25µM*[quencher]
O=C1C(Cl)=C(Nc2ccccc2O)C(=O)N1c1ccccc1	?	-5	-22%	14µM*	?
CCCCn1c(N)c(-c2nc3ccccc3o2)c2c([N+](=O)[O-])nn(CC)c(=O)c21	15%	-1	-22%	-10%	-13%
CCc1ccc(S(=O)(=O)/N=C2\C=C(Nc3ccc(O)cc3)C(=O)c3ccccc32)cc1	·	-35*	10µM*	·	·
CC(C)Oc1ccc(CN2CCC(n3nccc3NC(=O)CCc3ccccc3)CC2)cc1	·	0	-5%	·	·
Cc1cccc(OCCNc2cc(N3CCN(C)CC3)ccc2[N+](=O)[O-])c1	-12%	0	-16%	?	?
O=C(Nc1ccc(F)cc1F)c1ccc2c(O)c(S(=O)(=O)c3ccc(Cl)cc3)c(=O)[nH]c2c1	1%	·	-2%	11%	7%
Cc1ccc(OC(=O)c2ccc(N3CCOCC3)c([N+](=O)[O-])c2)cc1	-1%	0	-20%	10µM*	?
CC(=O)Nc1cccc(-c2csc(Nc3ncccn3)n2)c1	-1%	1	·	?	-20%
